High-throughput results as filed in PubChem BioAssay.
uPA surface inh: inhibitors of cell surface uPA generation; cell surface uPA generation assay, qHTS; Potency, µM (doses to about 38.3 µM), hits mostly inhibitors; actives 0.31% (n = 330,000); AID 540303; active = well fitted inhibition curve with a large enough effect; inconclusive = small, poorly fitted or top-dose-only effect; inactive = no such curve, though single readings can be large or run the other way; tested in mouse RAW 264.7 cells; also: nearly all actives have a fitted effect of over 55% in size
B2AR arrestin: beta2AR (human) beta-arrestin recruitment activity; actives 0.02% (n = 330,000); beta-arrestin recruitment to beta2AR, cell-based reporter; P07550; AID 492947; Potency, µM (top dose mostly 46.1 µM), actives largely listed as activators; also: nearly all actives have a fitted effect of over 65% in size
Giardia kill: kills Giardia lamblia. Giardia lamblia trophozoite viability. activity change, % at 7.66 µM, hits read low. actives 0.15% (n = 340,000); in the data active = activity change below about -80%; inconclusive = between about -30% and that limit;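 also: parasites exposed to compound for two days anaerobically before the ATP read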
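Compounds were tested on trophozoites seeded at 100 cells/well and held 48 hrs at 37 deg C anaerobically. An ATP-based luminescent kit measured the remaining live cells.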
p53 reactivator: mutant p53 re-activation in reporter cells. actives 0.063% (n = 320,000). AID 504706. H1299 p53-A138V BP100-luciferase reporter, luminescence, 24 h. Potency, µM (doses to about 92.2 µM), actives largely listed as activators; also: nearly all actives have a fitted effect of over 45% in size
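p53-null H1299 cells stably carrying temperature-sensitive p53-A138V and a BP100-luciferase reporter were pinned with compounds (4-point, 1:5 series) and held 24 hrs at 37 deg C. Luminescence was read 10 min after detection reagent.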
Mito fusion yeast: blocks mitochondrial division or promotes mitochondrial fusion | S. cerevisiae fusion-defective mutant growth rescue, CellTiterGlo 48 h | Potency, µM (top dose mostly 46.1 µM), usual class: activators | actives 0.23% (n = 320,000); also: nearly all actives have a fitted effect of over 45% in size
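Yeast fusion mutant, YPEG (non-fermentable carbon), compound, 48 h at 37C non-permissive; CellTiterGlo added, 10 min RT, luminescence read. Rescued growth = division inhibition.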
ClpP mod: qHTS Assay for Activators of ClpP; ATP-dependent Clp protease proteolytic subunit (Bacillus subtilis (strain 168)), P80244; purified B. subtilis ClpP, FRET peptide cleavage, 20 min; Potency, µM (titrated, usually from 57.5 µM); actives 1.9% (n = 340,000); active = well fitted falling curve with a large enough effect; inconclusive = small, poorly fitted or top-dose-only effect; inactive = no such curve, though single readings can be large or run the other way; also: the source files actives as falling curves though it sought activators and does not explain the sign; nearly all actives have a fitted effect of over 65% in size
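Purified B. subtilis ClpP, 10 microg/mL final in Tris/HCl pH8 with KCl, BSA, glycerol and Tween-20, cleaved an Abz/nitrotyrosine-quenched decapeptide. Fluorescence (ex 320, em 430) was read at 0 and 20 min at room temperature. Delta was normalized to 5.8 microM ADEP and DMSO/no-enzyme controls.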
Hits are given with their value; i = inactive; ? = inconclusive; nt = no result given; ! = not confirmed by another sample. Compounds with a hit are over-represented: about 2.1% of the library has one in this group of screens. Unless noted, calls follow the shape of the dose curve; as a rule, active = well fitted curve in the direction sought with a large enough effect; inconclusive = small, poorly fitted or top-dose-only effect, or another doubt; inactive = no such curve, though single readings can be large; an effect the other way counts as inactive or inconclusive.

SMILES	uPA surface inh	B2AR arrestin	Giardia kill	p53 reactivator	Mito fusion yeast	ClpP mod
COc1ccc(-n2nc(C(=O)NCc3ccco3)c3ccccc3c2=O)cc1	nt	i	i	i	i	22µM
Cc1cc(N/C=C/C(=O)c2ccccc2)ccc1Br	i	i	i	i	i	i
CCOC(=O)Cc1cc(-c2ccc(O)cc2)nc2ccc3ccccc3c12	i	i	i	i	i	32µM
COc1ccc(-c2cc(C(=O)OCC(=O)N(C)C)c3ccccc3n2)cc1	i	i	i	i	i	?
CC1CCCCN1S(=O)(=O)c1ccc(C(=O)Nc2ccccc2-c2nc3ccccc3[nH]2)cc1 (configuration not stated)	i	i	i	i	i	13µM
O=C(c1ccc(F)cc1)N1CCCC(C(=O)N2CCN(c3ccccc3)CC2)C1 (configuration not stated)	i	i	i	i	i	28.2µM
COCCCNC(=O)C(C)n1c2ccccc2c2cnn(C)c(=O)c21 (configuration not stated)	nt	nt	nt	nt	nt	i
COc1ccc(NS(=O)(=O)c2cc(NC(=O)c3cncc(Br)c3)ccc2OC)cc1	i	i	i	i	nt	28.2µM
CC(=O)N1CCC2(CC1)CC(=O)c1cc(OCC(=O)NCc3ccc(C)cc3)ccc1O2	nt	i	i	i	i	28.2µM
CN1C(=O)c2cccc3c(Cl)ccc(c23)C1=O	i	i	i	i	i	16µM
Cc1c(C(=O)NCc2ccccc2C(F)(F)F)sc(=O)n1Cc1ccc(F)cc1	nt	nt	nt	nt	nt	i
CC(NC(=O)c1cccs1)C1CCCO1 (configuration not stated)	i	i	i	i	i	28.2µM
N#Cc1c(N)c(C#N)c(-c2ccc3c(c2)OCO3)c2c1CCCC2	i	i	i	i	i	32µM
CCN1C(=O)C(Cc2nc3ccccc3c(=O)n2C)c2cc(C)ccc21 (configuration not stated)	nt	nt	nt	nt	nt	i
COc1ccc2oc(C(=O)OCC(=O)Nc3ccccc3OC)c(C)c2c1	i	i	i	i	i	i
Cc1ccc(OCCn2c(C3CC(=O)N(Cc4ccc(F)cc4)C3)nc3ccccc32)c(C)c1 (configuration not stated)	nt	nt	nt	nt	nt	i
Cc1cc(N2CCC(C)CC2)nc2ccc(N3C(=O)CCC3=O)cc12	i	i	i	i	i	40µM
CN(C)C(=O)c1c(-c2ccccc2)oc2ccc(O)cc12	i	i	i	i	i	20µM
CN1C(=O)c2cccc3c(Br)ccc(c23)C1=O	i	nt	i	nt	nt	i
OC1(C(F)(F)F)CC(c2ccc3ccccc3c2)=NO1 (configuration not stated)	i	i	i	35µM	i	i
COc1ccc(-c2cc3ccccc3n2CC(O)CNC(CO)(CO)CO)cc1 (configuration not stated)	nt	i	i	i	i	35.5µM
COc1ccc2c3n([n+]([O-])c2c1)CCN=C3c1ccc(C)cc1	i	i	-90.5	i	i	i
CCCCOc1ccc(S(=O)(=O)NCc2csc(-c3ccc(OC)cc3)n2)cc1	nt	nt	nt	nt	nt	12.6µM
COc1cc(-c2nc3ccccc3s2)ccc1O	?	i	i	?	i	8.9µM
O=C(NCc1ccccc1)N1CCn2c(nc3ccccc32)C1	i	i	i	i	i	32µM
SMILES	uPA surface inh	B2AR arrestin	Giardia kill	p53 reactivator	Mito fusion yeast	ClpP mod
CCCC(=O)OCc1cnc(C)c2oc(=O)c(C(=O)Nc3ccc(F)cc3C)cc12	nt	nt	nt	nt	nt	i
COc1cc(C=NNC(=O)c2ccccc2-n2cccc2)ccc1O	i	i	i	i	nt	20µM
COc1ccc(N(CC(=O)Nc2cccc(Cl)c2)S(=O)(=O)c2c(C)[nH]c(=O)[nH]c2=O)cc1	nt	nt	nt	nt	nt	i
CCOC(=O)CC1(CC(=O)OCC)NC(=O)c2c(C)sc(C(=O)OCC)c2N1	i	i	i	i	i	35µM
O=C1CCNc2cc3ccccc3cc21	i	i	i	i	i	28µM
Cc1cc2[nH]c3c4ccccc4nc(C)c3c2cc1C	10µM	nt	i	nt	nt	i
CCN(Cc1ccccc1)c1ccccc1	i	nt	i	nt	nt	i
CCSc1nc2c(c(=O)[nH]1)C(c1ccc(C)cc1)C1=C(CCCC1=O)N2 (configuration not stated)	i	i	i	i	i	nt
Cc1cc(NC(=O)OC(C)(C)C)c(-n2nnnc2C(C(=O)c2ccccc2)N2CCOCC2)cc1C (configuration not stated)	nt	nt	nt	nt	nt	i
O=C(COc1ccc([N+](=O)[O-])cc1)N1CCC(c2nc3ccccc3s2)CC1	nt	nt	nt	nt	nt	i
CCOc1cccc(/C=C(/C#N)c2nc3ccccc3[nH]2)c1OCC(=O)O	i	i	i	i	i	i
Cc1cccc(C)c1N=C1NN=C(c2ccccc2F)CS1	i	i	i	i	i	i
Fc1ccc(NC(=S)NCCN2CCOCC2)cc1	i	i	i	i	i	nt
Cc1c(CNCCCc2ccccc2)c(C(=O)O)c(C)n1Cc1ccc(Cl)cc1	nt	nt	nt	nt	nt	i
Cc1cc(C)c(Cn2cnc3nc4c(cc3c2=O)CCCC4)c(C)c1	nt	nt	nt	nt	nt	i
c1ccc(CSc2nnc(C3CCNCC3)o2)cc1	nt	nt	nt	nt	nt	i
COc1ccc(Cl)cc1NC(=O)Cn1cc(C(=O)c2ccncc2)c(=O)c2cc(C)ccc21	nt	nt	nt	nt	nt	i
Cc1cccc(N2CC(C(=O)OCC(=O)Nc3sccc3C(N)=O)CC2=O)c1C (configuration not stated)	i	i	i	i	nt	nt
Cc1cc(C)c(NC(=O)COC(=O)Cn2nc(-c3ccccc3)oc2=O)c(C)c1	i	i	i	i	nt	22µM
O=C(NCCN1CCN(S(=O)(=O)c2ccc([N+](=O)[O-])cc2)CC1)C(=O)Nc1ccccc1	i	i	i	i	i	28.2µM
Cc1c(-n2cc(C(=O)O)c(=O)c3cc(F)c(N4CCCC(O)C4)c(F)c32)c(=O)n(-c2ccccc2)n1C (configuration not stated)	i	i	i	i	i	10µM
COc1ccc(NS(=O)(=O)c2cc(NC(=O)c3ccc(=O)[nH]c3)ccc2C)cc1	i	i	?	i	i	i
O=C(Nc1ccc(-c2nc3cc(Cl)ccc3o2)cc1)c1cc(Br)ccc1Cl	nt	nt	nt	nt	nt	28.2µM
Cc1ccc(CNc2ccc3c(c2)ncn3C)cc1	i	i	i	i	i	25µM
O=C(COc1ccccc1Cl)OCc1cc(=O)n2nc(C3CCCCC3)sc2n1	nt	nt	nt	nt	nt	i
SMILES	uPA surface inh	B2AR arrestin	Giardia kill	p53 reactivator	Mito fusion yeast	ClpP mod
COc1ccc(CN2C[C@@H](CO)O[C@@H](n3cnc4c(N5CCOCC5)ncnc43)C2)cc1	nt	nt	nt	nt	nt	i
N#Cc1c(N)c(C#N)c(-c2ccc(O)cc2)c2c1CCCC2	i	i	i	i	i	22µM
COc1ccc(C(=O)/C=C/C(=O)N(Cc2ccc3c(c2)OCO3)C(C(=O)NC2CCCCC2)c2ccncc2)c(O)c1 (configuration not stated)	i	i	i	i	i	12.6µM
COc1ccc(NS(=O)(=O)c2cc(NC(=O)[C@@H](NC(=O)c3ccccc3)C(C)C)ccc2C)cc1	12.6µM	i	i	i	i	i
COC(=O)C1CCN(C(=O)COC(=O)c2n[nH]c3ccccc23)CC1	nt	i	i	?	i	32µM
COc1ccc(C2=C(C(C)=O)Sc3nnc(-c4ccc(C)cc4)n3N2C(C)=O)cc1OC	nt	nt	nt	nt	nt	i
Cc1ccccc1NC(=O)CN(C)S(=O)(=O)c1cccc2nsnc12	nt	nt	nt	nt	nt	i
CCOC(=O)/C(C#N)=C/c1c(N2CCN(c3ccc(OC)cc3)CC2)nc2c(C)cccn2c1=O	i	i	i	i	i	31.6µM
